About 4,300 (8.3%) of roughly 52,000 compounds were called active. Rule as the data show it: active = survival mostly below about 52% (no sharp cut-off); inactive = mostly above about 56%. The sample as a whole holds a higher share of actives than the screen did.

Experimental findings from PubChem BioAssay AID463173 (ICCB-Longwood Screening Facility, Harvard Medical School, 2010) are described below.

For the test, the system named is DeltatarO mutant. The test can be described thus: S. aureus survival, RN4220 and DeltatarO strains – OD600, teichoic acid synthesis inhibitors, primary screen (AID 463173). The note with it: S. aureus RN4220 wild type/DeltatarO growth, OD600, 18 h, active compounds read low, concentration not given here.
Turning to `CC(C)NCc1ccc2c(c1)OCO2`, the survival was 76% (inactive).

Regarding `Cc1cccc(-n2c(/C=C\c3cccc(Br)c3)nc3ccccc3c2=O)c1`, the survival was 113% (inactive).

As to `Cc1ccc(-n2c(/C=C/c3cc(Br)cs3)nc3ccccc3c2=O)cc1`, the survival is 74% (inactive).

Take `Cc1ccc(-n2c(/C=C\c3ccc(F)c(F)c3)nc3ccccc3c2=O)c(C)c1`: the survival is 98% (inactive).

Take `Cc1ccc(-c2nn3c(=O)cc(CN4CCN(C(=O)COc5ccc(C)c(C)c5)CC4)nc3s2)cc1`: the survival was 81% (inactive).

For `COc1ccc(-n2c(/C=C\c3ccccc3F)nc3ccccc3c2=O)c(OC)c1`, the survival was 89% (inactive).

Turning to `O=C(COc1cc(Cl)ccc1Cl)Nc1ccc(Cl)cc1C(=O)c1ccccc1`, the survival is 69% (inactive).

On to `CCc1ccc(NC(=O)c2cccn(Cc3cccc([N+](=O)[O-])c3)c2=O)cc1`, for which the survival is 89% (inactive).

With `COc1ccccc1-n1c(/C=C/c2ccccc2)nc2ccccc2c1=O`, the survival is 67% (inactive).

As for `O=C1CC(=O)N(c2ccccc2)C(=O)N1c1ccccc1`, the survival is 90% (inactive).

Take `COc1ccccc1CNCCc1ccccc1`: the survival is 95% (inactive).

With `Nc1c(C(=O)Nc2ccc(OC(F)(F)F)cc2)sc2nc3c(cc12)N1CCC3CC1`, the survival is 99% (inactive).

`CCSc1nnc(NC(=O)c2cccn(Cc3ccc(Cl)cc3)c2=O)s1`: the survival is 73% (inactive).

For the compound `CC(C)n1cc(C(=O)N(C2CC2)C(C(=O)NC2CCCC2)c2ccccc2)cn1` (stereo unspecified), the survival is 101% (inactive).

With `Cc1cccc(NC(=O)Cn2cc(C(=O)c3ccccc3)c3ccccc32)c1`, the survival is 130% (inactive).

In the case of `COc1cccc(-n2c(/C=C\c3ccc(Cl)cc3)nc3ccccc3c2=O)c1`, the survival was 30% (active).

As for `CCN(CC)C(=O)c1ccc(NC(=O)Cn2nc(-c3ccc(C)cc3)c3ccccc3c2=O)cc1`, the survival was 50% (inactive).

With `CCc1ccc(-n2nc(C)c3c2NC(=O)CSC3c2ccccc2C)cc1` (stereo unspecified), the survival is 57% (inactive).

As to `CC1=CC(=O)C2=C(C)CC(O)C3C(C)C(=O)OC3C12` (stereo unspecified), the survival is 100% (inactive).

As to `O=C(COc1ccc(Br)cc1)Nc1ccc(Cl)cc1C(=O)c1ccccc1`, the survival was 83% (inactive).

As for `O=c1c2ccccc2[nH]c(=S)n1-c1ccccc1`, the survival is 90% (inactive).

On to `Cc1cccc(-n2c(/C=C/c3cn(C)c4ccccc34)nc3ccccc3c2=O)c1`, for which the survival is 21% (active).

As for `Cc1ccccc1-n1c(/C=C/c2ccc(N(C)C)cc2)nc2ccccc2c1=O`, the survival is 8% (active).

On to `O=C1CC(=O)N(C2CCCCC2)C(=O)N1`, for which the survival was 77% (inactive).

As for `Cc1ccc(-c2nc(CN3C(=O)CN=C(c4ccccc4)c4ccccc43)c(C)o2)cc1`, the survival is 49% (inactive).

With `COc1ccc(-n2c(/C=C\c3ccccc3F)nc3ccccc3c2=O)cc1OC`, the survival is 89% (inactive).

Regarding `Cc1ccc(-n2c(/C=C/c3ccc(Br)s3)nc3ccccc3c2=O)cc1`, the survival is 85% (inactive).

`COc1ccc(C2CC(=O)Oc3c2c(=O)oc2ccccc32)c(OC)c1OC` (stereo unspecified): the survival is 75% (inactive).

In the case of `Cc1cccnc1-n1c(C)nc2ccccc2c1=O`, the survival is 76% (inactive).

In the case of `CN1CCN(c2oc(-c3ccc(COc4ccccc4)o3)nc2C#N)CC1`, the survival is 41% (active).

On to `CCCCC12CN3CC(C)(CN(C1)C3c1ccccn1)C2=O` (stereo unspecified), for which the survival is 79% (inactive).
